Assay results: PubChem BioAssay (EPA / NIEHS)
Activity calls are given as the source filed them. The calls were made as follows: active = hit-call score of the fitted dose curve at least 0.9, where 1 is the maximum; inactive = score below 0.9.

Read-out: Vascular cell adhesion molecule 1 (VCAM1), VCAM1 (gene 7412)
Assay: BSK_4H_VCAM1: BioMAP Diversity Plus: 4H Assay for Vascular cell adhesion molecule 1 (VCAM1) Biomarker Activity (AID 2283033)
Details: primary human endothelial cells (HUVEC); actives raise or lower the signal
Summary of the method: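 Primary human umbilical vein endothelial cells, 4H stimulation system, treated for 24 h; cell-surface VCAM-1 quantified by ELISA. Bidirectional fitting against DMSO; cytotoxicity tracked by SRB total-protein staining in parallel cultures.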

outcome, inactive:
O=C1O[C@H]([C@H](O)CO)C(O)=C1O
O=C(O)CC(O)(CC(=O)O)C(=O)O
CN(C)CCCN(C)CCCN(C)C
Cn1cnc2c1c(=O)[nH]c(=O)n2C
N[C@@H](Cc1c[nH]c2ccccc12)C(=O)O
CO[C@@H]1COCC[C@@H]1N[C@@H]1CC[C@@](C(=O)N2CCc3ncc(C(F)(F)F)cc3C2)(C(C)C)C1
CC(C)c1cccc(C(C)C)c1
CC(=O)O
NC(=Nc1ccccc1)Nc1ccccc1
CC(=O)S[C@H](C(=O)N[C@H]1Cc2ccccc2[C@H]2CCC[C@@H](C(=O)O)N2C1=O)C(C)C
OCC(CO)n1cnc(-c2ccc(F)cc2)c1-c1ccnc(Oc2ccccc2)n1
CCCCc1nc2cccnc2n1Cc1ccc(-c2ccccc2-c2nnn[nH]2)cc1
O=C1NC(=O)C(c2ccccc2)(c2ccccc2)N1
CCCC[C@H]1CN(CC2CCOCC2)C(=O)OC12CCN(C1(C)CCN(C(=O)c3c(C)ncnc3C)CC1)CC2
O=C(O)c1cccnc1
O=C(Oc1ccccc1)c1cccc(C(=O)Oc2ccccc2)c1
O=C1c2c(O)cccc2Cc2cccc(O)c21
COc1ccc(C(=O)Nc2nc3ccccc3c(NCc3ccccc3)c2C#N)cc1
O=[Si]=O
COC(=O)CCC(=O)OC
O=Cc1ccccc1C=O
c1ccc2occc2c1
CC(C)NCC(O)c1ccc(O)c(O)c1 (configuration not stated)
C/C=C/C=C/C(=O)O
CC1=C(C)S(=O)(=O)CCS1(=O)=O
CCCCC(CC)COC(=O)CCCCCCCC(=O)OCC(CC)CCCC (configuration not stated)

AC50, active:
CCCCCCCCCCCCCCOS(=O)(=O)O 20 µM
COC(=O)[C@H]1[C@H]2C[C@@H]3c4[nH]c5cc(OC)ccc5c4CCN3C[C@H]2C[C@@H](OC(=O)c2cc(OC)c(OC)c(OC)c2)[C@@H]1OC 8.36 µM
O=C1OC(c2ccc(O)cc2)(c2ccc(O)cc2)c2ccccc21 30.8 µM

Read-out: Interferon-gamma inducible Protein 10 (IP10), CXCL10 (gene 3627)
Assay: BSK_BE3C_IP10: BioMAP Diversity Plus: BE3C Assay for Interferon-gamma inducible Protein 10 (IP10) Biomarker Activity (AID 2283034)
Details: primary human bronchial epithelial cells; actives raise or lower the signal
Summary of the method: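 Primary human bronchial epithelial cells, with IP-10 measured by ELISA 24 hours after chemical dosing. Bidirectional fit against DMSO; cytotoxicity checked by SRB total protein staining in parallel cultures.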

outcome, inactive:
O=C1O[C@H]([C@H](O)CO)C(O)=C1O
O=C(O)CC(O)(CC(=O)O)C(=O)O
CN(C)CCCN(C)CCCN(C)C
Cn1cnc2c1c(=O)[nH]c(=O)n2C
N[C@@H](Cc1c[nH]c2ccccc12)C(=O)O
CO[C@@H]1COCC[C@@H]1N[C@@H]1CC[C@@](C(=O)N2CCc3ncc(C(F)(F)F)cc3C2)(C(C)C)C1
CC(C)c1cccc(C(C)C)c1
CC(=O)O
NC(=Nc1ccccc1)Nc1ccccc1
CC(=O)S[C@H](C(=O)N[C@H]1Cc2ccccc2[C@H]2CCC[C@@H](C(=O)O)N2C1=O)C(C)C
OCC(CO)n1cnc(-c2ccc(F)cc2)c1-c1ccnc(Oc2ccccc2)n1
CCCCc1nc2cccnc2n1Cc1ccc(-c2ccccc2-c2nnn[nH]2)cc1
O=C1NC(=O)C(c2ccccc2)(c2ccccc2)N1
Nc1nc(=S)c2[nH]cnc2[nH]1
CCCC[C@H]1CN(CC2CCOCC2)C(=O)OC12CCN(C1(C)CCN(C(=O)c3c(C)ncnc3C)CC1)CC2
O=C(O)c1cccnc1
O=C(Oc1ccccc1)c1cccc(C(=O)Oc2ccccc2)c1
O=C1c2c(O)cccc2Cc2cccc(O)c21
COc1ccc(C(=O)Nc2nc3ccccc3c(NCc3ccccc3)c2C#N)cc1
O=[Si]=O
COC(=O)CCC(=O)OC
O=Cc1ccccc1C=O
c1ccc2occc2c1
CC(C)NCC(O)c1ccc(O)c(O)c1 (configuration not stated)
C/C=C/C=C/C(=O)O
CC1=C(C)S(=O)(=O)CCS1(=O)=O
CCCCC(CC)COC(=O)CCCCCCCC(=O)OCC(CC)CCCC (configuration not stated)

AC50, active:
CCCCCCCCCCCCCCOS(=O)(=O)O 17.4 µM

Read-out: Monokine induced gamma interferon (MIG), CXCL9 (gene 4283)
Assay: BSK_BE3C_MIG: BioMAP Diversity Plus: BE3C Assay for Monokine induced gamma interferon (MIG) Biomarker Activity (AID 2283035);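 as to outcome: MIG protein measured by ELISA in BE3C cultures after 24 h of dosing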
Details: primary human bronchial epithelial cells; actives raise or lower the signal
Summary of the method: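 MIG level was determined by ELISA after 24 h chemical treatment of primary human bronchial epithelial cells. Values were fitted bidirectionally with DMSO as the negative control and activity baseline.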

outcome, inactive:
O=C1O[C@H]([C@H](O)CO)C(O)=C1O
O=C(O)CC(O)(CC(=O)O)C(=O)O
CN(C)CCCN(C)CCCN(C)C
Cn1cnc2c1c(=O)[nH]c(=O)n2C
N[C@@H](Cc1c[nH]c2ccccc12)C(=O)O
CO[C@@H]1COCC[C@@H]1N[C@@H]1CC[C@@](C(=O)N2CCc3ncc(C(F)(F)F)cc3C2)(C(C)C)C1
CC(C)c1cccc(C(C)C)c1
CC(=O)O
NC(=Nc1ccccc1)Nc1ccccc1
CC(=O)S[C@H](C(=O)N[C@H]1Cc2ccccc2[C@H]2CCC[C@@H](C(=O)O)N2C1=O)C(C)C
OCC(CO)n1cnc(-c2ccc(F)cc2)c1-c1ccnc(Oc2ccccc2)n1
CCCCc1nc2cccnc2n1Cc1ccc(-c2ccccc2-c2nnn[nH]2)cc1
O=C1NC(=O)C(c2ccccc2)(c2ccccc2)N1
Nc1nc(=S)c2[nH]cnc2[nH]1
COC(=O)[C@H]1[C@H]2C[C@@H]3c4[nH]c5cc(OC)ccc5c4CCN3C[C@H]2C[C@@H](OC(=O)c2cc(OC)c(OC)c(OC)c2)[C@@H]1OC
CCCC[C@H]1CN(CC2CCOCC2)C(=O)OC12CCN(C1(C)CCN(C(=O)c3c(C)ncnc3C)CC1)CC2
O=C(O)c1cccnc1
O=C(Oc1ccccc1)c1cccc(C(=O)Oc2ccccc2)c1
O=C1c2c(O)cccc2Cc2cccc(O)c21
COc1ccc(C(=O)Nc2nc3ccccc3c(NCc3ccccc3)c2C#N)cc1
O=[Si]=O
COC(=O)CCC(=O)OC
O=Cc1ccccc1C=O
c1ccc2occc2c1
CC(C)NCC(O)c1ccc(O)c(O)c1 (configuration not stated)
C/C=C/C=C/C(=O)O
CC1=C(C)S(=O)(=O)CCS1(=O)=O
CCCCC(CC)COC(=O)CCCCCCCC(=O)OCC(CC)CCCC (configuration not stated)

AC50, active:
CCCCCCCCCCCCCCOS(=O)(=O)O 34.2 µM
O=C1OC(c2ccc(O)cc2)(c2ccc(O)cc2)c2ccccc21 7.79 µM
